Source: PubChem BioAssay AID1159580 (chemical genetic matrix, 2015)
About 2,000 (36%) of roughly 5,500 compounds were called active. About 18% were inconclusive and are not listed. Cut-off read from the data, not from the text of the source: active = normalized growth mostly below about 0.91 (no sharp cut-off); inconclusive = no clear call, values can overlap the other calls; inactive = mostly above about 0.92. This is one part of the list.

Assay: chemical genetic growth profiling, strain panel (AID 1159580);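 note: tested at 20 µM; growth read once vehicle control cultures reached saturation at 30 °C; 1 = growth at the plate median or of vehicle wells; lower values mean less growth of the strain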
Conditions: growth OD

Measured: normalized growth

CCCCCC1C(=O)CCC1CC(=O)OC (stereo unspecified)
inactive: S. cerevisiae deletion strains, locus YJR043C, strain POL32, stronger effect = lower value 0.991 | S. cerevisiae deletion strains, locus YJR066W, strain TOR1, stronger effect = lower value 0.982 | S. cerevisiae deletion strains, locus YJR075W, strain HOC1, stronger effect = lower value 1.01 | S. cerevisiae deletion strains, locus YKL009W, strain mrt4, stronger effect = lower value 0.914 | S. cerevisiae deletion strains, locus YKL068W, stronger effect = lower value 0.952 | S. cerevisiae deletion strains, locus YKL085W, strain MDH1 (second series), stronger effect = lower value 0.96 | S. cerevisiae deletion strains, locus YKL085W, strain MDH1, stronger effect = lower value 0.96 | S. cerevisiae deletion strains, locus YKL160W, strain elf1, stronger effect = lower value 0.988 | S. cerevisiae deletion strains, locus YKR001C, strain vps1, stronger effect = lower value 0.951 | S. cerevisiae deletion strains, locus YKR026C, strain gcn3, stronger effect = lower value 0.976 | S. cerevisiae deletion strains, locus YKR091W, strain srl3, stronger effect = lower value 0.982 | S. cerevisiae deletion strains, locus YLL001W, strain dnm1, stronger effect = lower value 0.983 | S. cerevisiae deletion strains, locus YLL026W, stronger effect = lower value 0.981 | S. cerevisiae deletion strains, locus YLL041C, strain sdh2, stronger effect = lower value 0.982 | S. cerevisiae deletion strains, locus YLR027C, strain aat2, stronger effect = lower value 0.983 | S. cerevisiae deletion strains, locus YLR039C, strain RIC1, stronger effect = lower value 1.03 | S. cerevisiae deletion strains, locus YLR058C, strain SHM2, stronger effect = lower value 1 | S. cerevisiae deletion strains, locus YLR102C, strain apc9, stronger effect = lower value 0.956 | S. cerevisiae deletion strains, locus YLR113W, strain HOG1, stronger effect = lower value 0.942 | S. cerevisiae deletion strains, locus YLR221C, strain rsa3, stronger effect = lower value 0.985 | S. cerevisiae deletion strains, locus YLR258W, strain gsy2, stronger effect = lower value 0.981 | S. cerevisiae deletion strains, locus YLR262C, strain YPT6 (second series), stronger effect = lower value 1.02 | S. cerevisiae deletion strains, locus YLR262C, strain YPT6, stronger effect = lower value 1.05 | S. cerevisiae deletion strains, locus YLR268W, strain sec22, stronger effect = lower value 0.956 | S. cerevisiae deletion strains, locus YLR320W, strain mms22, stronger effect = lower value 0.97 | S. cerevisiae deletion strains, locus YLR330W, strain CHS5, stronger effect = lower value 0.97 | S. cerevisiae deletion strains, locus YLR342W, strain FKS1 (second series), stronger effect = lower value 1.08 | S. cerevisiae deletion strains, locus YLR342W, strain FKS1, stronger effect = lower value 0.984 | S. cerevisiae deletion strains, locus YLR357W, strain rsc2, stronger effect = lower value 0.947 | S. cerevisiae deletion strains, locus YLR370C, strain arc18, stronger effect = lower value 0.978 | S. cerevisiae deletion strains, locus YLR371W, strain rom2, stronger effect = lower value 0.958 | S. cerevisiae deletion strains, locus YLR384C, strain iki3, stronger effect = lower value 0.961 | S. cerevisiae deletion strains, locus YLR418C, strain cdc73, stronger effect = lower value 1.02 | S. cerevisiae deletion strains, locus YML016C, strain PPZ1, stronger effect = lower value 0.975 | S. cerevisiae deletion strains, locus YML032C, strain rad52, stronger effect = lower value 0.983 | S. cerevisiae deletion strains, locus YML120C, strain ndi1, stronger effect = lower value 0.994 | S. cerevisiae deletion strains, locus YML124C, strain tub3, stronger effect = lower value 0.941 | S. cerevisiae deletion strains, locus YMR058W, strain fet3, stronger effect = lower value 0.992 | S. cerevisiae deletion strains, locus YMR078C, strain ctf18, stronger effect = lower value 0.945 | S. cerevisiae deletion strains, locus YMR125W, strain sto1, stronger effect = lower value 0.971 | S. cerevisiae deletion strains, locus YMR129W, stronger effect = lower value 0.973 | S. cerevisiae deletion strains, locus YMR205C, strain PFK2, stronger effect = lower value 0.969 | S. cerevisiae deletion strains, locus YMR223W, strain ubp8, stronger effect = lower value 0.981 | S. cerevisiae deletion strains, locus YMR231W, strain pep5, stronger effect = lower value 0.97 | S. cerevisiae deletion strains, locus YMR263W, strain SAP30, stronger effect = lower value 1.02 | S. cerevisiae deletion strains, locus YMR307W, strain GAS1, stronger effect = lower value 1.24 | S. cerevisiae deletion strains, locus YNL067W, strain RPL9B, stronger effect = lower value 1.03 | S. cerevisiae deletion strains, locus YNL071W, strain lat1, stronger effect = lower value 0.988 | S. cerevisiae deletion strains, locus YNL153C, strain GIM3, stronger effect = lower value 1.02 | S. cerevisiae deletion strains, locus YNL183C, strain NPR1, stronger effect = lower value 0.928 | S. cerevisiae deletion strains, locus YNL209W, strain ssb2, stronger effect = lower value 0.983 | S. cerevisiae deletion strains, locus YNL233W, strain BNI4, stronger effect = lower value 1.04 | S. cerevisiae deletion strains, locus YNL248C, strain rpa49, stronger effect = lower value 0.967 | S. cerevisiae deletion strains, locus YNL250W, strain rad50, stronger effect = lower value 0.945 | S. cerevisiae deletion strains, locus YNL271C, strain bni1, stronger effect = lower value 0.937 | S. cerevisiae deletion strains, locus YNL298W, strain CLA4, stronger effect = lower value 0.966 | S. cerevisiae deletion strains, locus YNL307C, strain MCK1, stronger effect = lower value 0.97 | S. cerevisiae deletion strains, locus YNL322C, strain KRE1 (second series), stronger effect = lower value 0.981 | S. cerevisiae deletion strains, locus YNL322C, strain KRE1, stronger effect = lower value 0.988 | S. cerevisiae deletion strains, locus YNR049C, strain mso1, stronger effect = lower value 0.987 | S. cerevisiae deletion strains, locus YNR052C, strain pop2, stronger effect = lower value 0.978 | S. cerevisiae deletion strains, locus YOL012C, strain htz1 1.15 | S. cerevisiae deletion strains, locus YOL147C, strain pex11, stronger effect = lower value 0.965 | S. cerevisiae deletion strains, locus YOR001W, strain rrp6, stronger effect = lower value 0.977 | S. cerevisiae deletion strains, locus YOR061W, strain CKA2, stronger effect = lower value 0.99 | S. cerevisiae deletion strains, locus YOR069W, strain VPS5, stronger effect = lower value 0.978 | S. cerevisiae deletion strains, locus YOR070C, strain gyp1, stronger effect = lower value 0.972 | S. cerevisiae deletion strains, locus YOR080W, strain dia2, stronger effect = lower value 0.974 | S. cerevisiae deletion strains, locus YOR083W, strain WHI5, stronger effect = lower value 0.986 | S. cerevisiae deletion strains, locus YOR106W, strain vam3, stronger effect = lower value 1.03 | S. cerevisiae deletion strains, locus YOR136W, strain idh2, stronger effect = lower value 0.973 | S. cerevisiae deletion strains, locus YOR144C, strain elg1, stronger effect = lower value 0.963 | S. cerevisiae deletion strains, locus YOR184W, strain ser1, stronger effect = lower value 0.921 | S. cerevisiae deletion strains, locus YOR231W, strain MKK1, stronger effect = lower value 0.977 | S. cerevisiae deletion strains, locus YOR265W, strain rbl2, stronger effect = lower value 0.981 | S. cerevisiae deletion strains, locus YOR270C, strain vph1, stronger effect = lower value 0.997 | S. cerevisiae deletion strains, locus YOR290C, strain snf2, stronger effect = lower value 1 | S. cerevisiae deletion strains, locus YOR316C, strain cot1, stronger effect = lower value 0.952 | S. cerevisiae deletion strains, locus YPL051W, strain arl3, stronger effect = lower value 0.991 | S. cerevisiae deletion strains, locus YPL055C, strain LGE1, stronger effect = lower value 1 | S. cerevisiae deletion strains, locus YPL078C, strain atp4, stronger effect = lower value 0.975 | S. cerevisiae deletion strains, locus YPL106C, strain sse1, stronger effect = lower value 0.999 | S. cerevisiae deletion strains, locus YPL240C, strain hsp82, stronger effect = lower value 0.969 | S. cerevisiae deletion strains, locus YPL241C, strain CIN2, stronger effect = lower value 0.977 | S. cerevisiae deletion strains, locus YPL256C, strain CLN2, stronger effect = lower value 0.97 | S. cerevisiae deletion strains, locus YPR119W, strain clb2, stronger effect = lower value 0.939 | S. cerevisiae deletion strains, locus YPR141C, strain kar3, stronger effect = lower value 0.944 | S. cerevisiae deletion strains, locus YPR163C, strain tif3, stronger effect = lower value 0.963 | S. cerevisiae deletion strains, locus YPR167C, strain met16, stronger effect = lower value 0.959 | S. cerevisiae deletion strains, strain wtn01, stronger effect = lower value 0.962 | S. cerevisiae strains, strain wild type, stronger effect = lower value 1
